Only some compounds are listed: those with a hit (about 19% of all), similar ones and a draw of the others.
KB-V1 cytotox: qHTS assay for MDR1-selective chemotherapeutics: Primary screen using the drug-selected MDR subline cells KB-V1; KB-V1 MDR cells viability, CellTiter-Glo, 72 h; hit rate 3.4% among 400,000; Potency, µM (series often up to 46.1 µM), hits mostly cytotoxic; AID 1347076, 2019; also: nearly all actives have a fitted effect of over 60% in size
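Readout: CellTiter-Glo luminescence, 10 min after addition. Cells: KB-V1 MDR subline, 72 h at 37 degrees C with compound. Analysis: corrected, normalized data fitted to concentration-effect curves.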
DT40 TDP1 CPT: qHTS for Inhibitors of human tyrosyl-DNA phosphodiesterase 1 (TDP1): qHTS in cells in presence of CPT | chicken DT40 Tdp1-/-;hTDP1 cells + 20 nM CPT, ATP luminescence, 48 h | Potency, µM (titrated, usually from 46.2 µM), inactives show at the top dose activity change, negative = growth inhibition, most hits filed as inhibitors | hit rate 12% among 420,000 | AID 686979, 2013; also: nearly all actives have a fitted effect of over 55% in size
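Chicken DT40 Tdp1-/- cells stably complemented with human TDP1 were seeded at 400 cells/well in medium containing 20 nM camptothecin, exposed to pin-transferred compounds, and grown at 37 °C for at least 48 hr. Viability was read as ATP luminescence.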
TDP1 cell noCPT: qHTS for Inhibitors of human tyrosyl-DNA phosphodiesterase 1 (TDP1): qHTS in cells in absence of CPT; hit rate 15% among 420,000; DT40 Tdp1-/- hTDP1 cells, no CPT, ATP luminescence, 48 h; Potency, µM (series often up to 46.2 µM), inactives show at the top dose activity change, negative = growth inhibition, most hits filed as inhibitors; also: nearly all actives have a fitted effect of over 55% in size
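Cells were dispensed at 400 per well, compounds added by pin tool, plates incubated ≥48 hr at 37 °C, then CellTiter-Glo added for 30 min at room temperature before luminescence reading. Line: DT40 Tdp1-/- complemented with hTDP1; camptothecin omitted.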
HT1080 IDH1KD tx: qHTS for induction of synthetic lethality in tumor cells producing 2HG: qHTS for the HT-1080-IDH1KD cell line. HT-1080 IDH1 knockdown viability, ATP luminescence, 48 h. hit rate 2% among 360,000. Potency, µM (highest dose often 46.1 µM), for the others: at the highest dose activity, negative = toxicity, usual class: cytotoxic;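 also: 0% = DMSO wells and -100% = cell-free medium wells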
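IDH1KD HT-1080 cells, 750/well, RPMI + 5% FBS; compound pinned after 2 h settling; 48 h, 37 °C; CellTiter-Glo luminescence; % activity normalised to DMSO and no-cell wells; curves fitted, classed by r2 and efficacy.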
KB-3-1 tox: qHTS assay for MDR1-selective chemotherapeutics: Primary screen using the parental adenocarcinoma cell KB-3-1. KB-3-1 viability, CellTiter-Glo ATP luminescence, 72 h. Potency, µM (titrated, usually from 46.1 µM), hits mostly cytotoxic. hit rate 1.4% among 400,000; also: nearly all actives have a fitted effect of over 60% in size
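72 h, 37 °C compound treatment of KB-3-1 parental cells; CellTiter-Glo added, 10 min, luminescence read. Data corrected against DMSO-only plates and normalized before curve fitting.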
HT1080NT lethal: qHTS for induction of synthetic lethality in tumor cells producing 2HG: qHTS for the HT-1080-NT fibrosarcoma cell line; HT-1080-NT fibrosarcoma viability, CellTiter-Glo ATP luminescence, 48 h; Potency, µM (series often up to 46.1 µM), without a hit: at the top dose activity, negative = less viability, usual class: cytotoxic; hit rate 1.6% among 360,000; AID 686970, 2013;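 also: NT is the 2HG producing partner of a matched IDH1 knockdown line; 0% = DMSO-treated cells and -100% = media-only wells without cells; nearly all actives have a fitted effect of over 55% in size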
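Toxicity toward the 2HG-producing NT line was scored as %Activity, normalised to DMSO and no-cell wells, from CellTiter-Glo luminescence after 48 hours' treatment.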
* hit, by the source's call. Calls follow the shape of the dose curve; as a rule, active = well fitted curve in the direction sought with a large enough effect; inconclusive = small, poorly fitted or top-dose-only effect, or another doubt; inactive = no such curve, though single readings can be large; an effect the other way counts as inactive or inconclusive. Unless noted, % is scaled to controls: 0 for no effect and ±100 for the full control effect; potency is read from the fitted curve at half-maximal effect.

For COc1ccc(NC(=O)C2=C(C)Nc3nc(CCCO)nn3C2c2ccc(O)cc2)cc1 (stereo not drawn) the results were KB-V1 cytotox inconclusive, DT40 TDP1 CPT -15%, TDP1 cell noCPT 15% and KB-3-1 tox inactive.
Cc1ccc(OCC(=O)Nc2ccncc2)cc1C was read as KB-V1 cytotox inactive, DT40 TDP1 CPT inconclusive, TDP1 cell noCPT inconclusive, HT1080 IDH1KD tx -13%, KB-3-1 tox inactive and HT1080NT lethal -1%.
Screening S=C(NCCCN1CCOCC1)N1CCN(c2nc(-c3ccccc3)cs2)CC1 returned KB-V1 cytotox inactive, DT40 TDP1 CPT inconclusive, TDP1 cell noCPT 23µM*, HT1080 IDH1KD tx 23µM*, KB-3-1 tox inactive and HT1080NT lethal 18µM*.
For C=CCn1c(=S)[nH]c2nc3c(cc2c1=O)CCCC3 the results were KB-V1 cytotox inactive, DT40 TDP1 CPT inconclusive, TDP1 cell noCPT inconclusive, HT1080 IDH1KD tx 8.9µM*, KB-3-1 tox inconclusive and HT1080NT lethal 8.9µM*.
For CCc1nc2c(OCCc3cccc(OC)c3)cccn2c1N(C=O)Cc1ccc(OC)cc1 the results were KB-V1 cytotox inconclusive, DT40 TDP1 CPT 18µM*, TDP1 cell noCPT inconclusive, HT1080 IDH1KD tx -12%, KB-3-1 tox inactive and HT1080NT lethal -26%.
CCCCN(C)CCNC(=O)c1ccc2c(=O)n(CCc3ccccc3)c(=O)[nH]c2c1 was read as KB-V1 cytotox inactive, DT40 TDP1 CPT 13µM*, TDP1 cell noCPT 23µM* and KB-3-1 tox inactive.
For CNC(=O)CSc1cn(CC(=O)N(C(C)C)C(C)C)c2ccccc12 the results were KB-V1 cytotox inactive, DT40 TDP1 CPT 1%, TDP1 cell noCPT -8%, HT1080 IDH1KD tx 8%, KB-3-1 tox inactive and HT1080NT lethal 26%.
Screening NC(=O)CC(NC(=O)c1cccc(Br)c1)c1ccc(N2CCC(N3CCCCC3)CC2)c([N+](=O)[O-])c1 (stereo not drawn) returned KB-V1 cytotox inconclusive, DT40 TDP1 CPT -6%, TDP1 cell noCPT -2%, HT1080 IDH1KD tx 13%, KB-3-1 tox inactive and HT1080NT lethal 1%.
`Cc1ncc(CO)c(/C=N/Nc2ccc(C(F)(F)F)cn2)c1O` gave KB-V1 cytotox inactive, DT40 TDP1 CPT 4.1µM*, TDP1 cell noCPT 3.7µM*, HT1080 IDH1KD tx inconclusive, KB-3-1 tox inconclusive and HT1080NT lethal -30%.
For CCc1ccc(S(=O)(=O)N/N=C\c2cn(CC(N)=O)c3ccccc23)cc1 the results were KB-V1 cytotox inactive, DT40 TDP1 CPT -14%, TDP1 cell noCPT -16%, HT1080 IDH1KD tx -23%, KB-3-1 tox inactive and HT1080NT lethal -7%.
`Cc1cccc(N2CCN(C(=O)C3CCCN(S(=O)(=O)c4cccc5nsnc45)C3)CC2)c1C` (stereo not drawn) gave KB-V1 cytotox inactive, DT40 TDP1 CPT 3%, TDP1 cell noCPT 18µM* and KB-3-1 tox inactive.
For CCc1nc2c(OCC(=O)N(C)C)cccn2c1N(C=O)Cc1ccc(OC)cc1 the results were KB-V1 cytotox inactive, DT40 TDP1 CPT -4%, TDP1 cell noCPT 2%, HT1080 IDH1KD tx 0%, KB-3-1 tox inactive and HT1080NT lethal 10%.
`CCC(=O)N1CCc2cc(Br)cc(S(=O)(=O)N3CCCCC3CC)c21` (stereo not drawn) gave KB-V1 cytotox inconclusive, DT40 TDP1 CPT inconclusive, TDP1 cell noCPT 21µM*, HT1080 IDH1KD tx -6%, KB-3-1 tox inactive and HT1080NT lethal 4%.
`CCCCC1CC2=C(C(=O)OC(C)(C)O2)C(c2ccc(F)cc2)O1` (stereo not drawn) gave KB-V1 cytotox inactive, DT40 TDP1 CPT 4%, TDP1 cell noCPT -16%, HT1080 IDH1KD tx 3%, KB-3-1 tox inactive and HT1080NT lethal 11%.
COc1ccc(S(=O)(=O)Nc2ccc3c(c2)N(C(C)=O)CCC3)cc1F was read as DT40 TDP1 CPT 15µM* and TDP1 cell noCPT 18µM*.
Screening O=C(CSc1nc(C(F)(F)F)cc(=O)[nH]1)N1CCCC1 returned KB-V1 cytotox inactive, DT40 TDP1 CPT -8%, TDP1 cell noCPT -11%, HT1080 IDH1KD tx -1%, KB-3-1 tox inactive and HT1080NT lethal 0%.
CCN(CC)S(=O)(=O)c1ccc(NCC2COc3ccccc3O2)c([N+](=O)[O-])c1 (stereo not drawn) was read as KB-V1 cytotox inactive, DT40 TDP1 CPT 16µM*, TDP1 cell noCPT 23µM*, HT1080 IDH1KD tx -1%, KB-3-1 tox inactive and HT1080NT lethal -2%.
`Cc1ccc(S(=O)(=O)N(C)C[C@H]2OCCCC[C@@H](C)Oc3ccc(NC(=O)Cc4ccccc4)cc3C(=O)N([C@H](C)CO)C[C@@H]2C)cc1` gave KB-V1 cytotox inactive, DT40 TDP1 CPT inconclusive, TDP1 cell noCPT inconclusive, HT1080 IDH1KD tx -8%, KB-3-1 tox inactive and HT1080NT lethal 2%.
For CCOC(=O)/C=C/C(=O)Nc1ccc(S(=O)(=O)Nc2c(C)cc(C)cc2C)cc1 the results were KB-V1 cytotox inactive, DT40 TDP1 CPT 7.3µM*, TDP1 cell noCPT 16µM*, HT1080 IDH1KD tx -25%, KB-3-1 tox inconclusive and HT1080NT lethal inconclusive.
O=C(CCc1ccc(S(=O)(=O)N2CCOCC2)cc1)Nc1nc(COc2ccccc2)cs1 was read as KB-V1 cytotox 2.9µM*, DT40 TDP1 CPT 15µM*, TDP1 cell noCPT inconclusive, HT1080 IDH1KD tx inconclusive, KB-3-1 tox 5.2µM* and HT1080NT lethal inconclusive.
For Cc1noc(C)c1S(=O)(=O)NC(=O)C1(C)CCN1C(=O)Cc1ccc(-c2ccccc2)cc1 (stereo not drawn) the results were KB-V1 cytotox inconclusive, DT40 TDP1 CPT -12%, TDP1 cell noCPT 3%, HT1080 IDH1KD tx 30%, KB-3-1 tox inactive and HT1080NT lethal 2%.
For CC[C@H](C)[C@H]1O[C@]2(CC[C@@H]1C)C[C@@H]1C[C@@H](C/C=C(\C)[C@@H](O[C@H]3C[C@H](OC)[C@@H](O[C@H]4C[C@H](OC)[C@@H](O)[C@H](C)O4)[C@H](C)O3)[C@@H](C)/C=C/C=C3\CO[C@@H]4[C@H](O)C(C)=C[C@@H](C(=O)O1)[C@]34O)O2 the results were DT40 TDP1 CPT 11µM* and TDP1 cell noCPT inconclusive.
